Results published in PubChem BioAssay AID743262 (National Center for Advancing Translational Sciences (NCATS), 2014).
In all, about 1,300 compounds went through this assay and about 25 (2%) were called active. A call without a number means that no potency is given here. Roughly 9% stayed inconclusive and do not appear here. The call rests on the fitted dose curve; in most records, active means well fitted activation curve with a large enough effect; inconclusive means small, poorly fitted or top-dose-only effect; inactive means flat fitted curve, though single readings scatter. The sample as a whole holds a higher share of actives than the screen did.

target: Glucagon-like peptide 1 receptor (Homo sapiens) (UniProt P43220); test: qHTS of GLP-1 Receptor Agonists: Hit Validation; settings: HEK293 GLP-1R, cAMP-response luciferase, 4-6 h; series mostly up to 46.1 µM
Sequence (P43220 whole entry, looked up): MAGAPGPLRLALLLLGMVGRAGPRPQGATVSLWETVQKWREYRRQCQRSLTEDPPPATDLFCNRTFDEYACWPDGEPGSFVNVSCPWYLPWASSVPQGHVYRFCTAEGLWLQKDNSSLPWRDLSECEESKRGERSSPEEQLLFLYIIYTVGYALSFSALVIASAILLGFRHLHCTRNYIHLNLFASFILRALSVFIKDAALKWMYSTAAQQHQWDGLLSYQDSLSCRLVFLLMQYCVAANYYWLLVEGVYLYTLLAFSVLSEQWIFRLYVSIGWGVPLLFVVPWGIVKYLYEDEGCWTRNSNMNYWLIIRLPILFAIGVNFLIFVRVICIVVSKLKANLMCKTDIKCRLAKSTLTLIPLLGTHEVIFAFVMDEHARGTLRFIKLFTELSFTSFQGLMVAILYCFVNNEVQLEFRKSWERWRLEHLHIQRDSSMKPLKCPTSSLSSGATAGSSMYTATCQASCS
Text: The overall goal of this project was to develop a novel assay for discovering small molecule ligands for class B1 G protein-coupled receptors (GPCRs). Very few agonists (or inverse agonists) with generally weak activity for this entire group of physiologically important receptors are known to date. To establish proof-of-principle that this critical bottleneck can be overcome with a suitable screening approach, our studies focused on the class B1 receptor for glucagon-like peptide-1 (GLP-1R), a potential therapeutic target for diabetes and neurodegenerative disease. The assay was developed in a "mix and measure" format using a cell-based functional readout. Toward this goal, stably transfected HEK293 cell clones were established that co-express (i) a cAMP-responsive luciferase reporter gene, and (ii) GLP-1Rs that upon ligand interaction either stimulate (agonists) or inhibit (inverse agonists) luciferase activity. In different cell lines to be used for screening, expressed GLP-1Rs are specifically optimized for high sensitivity detection of either weak agonists (hypersensitive receptor) or inverse agonists (constitutively active receptor mutant). In addition, control cell lines were developed that express either the cAMP-responsive reporter gene without recombinant GLP-1Rs (enabling initial exclusion of GLP-1R independent effects of candidate probes), or the reporter gene together with wild type GLP-1Rs (for confirmation of probe activity at this receptor), or the reporter gene in combination with the constitutively active orphan receptor GPR119 (enabling initial exclusion of GLP-1R independent inhibitory effects of candidate inverse agonists). To that end, this assay was optimized for 1536-well format and screened against the MLSMR. NIH Molecular Libraries Probe Production Network [MLPCN] NIH Chemical Genomics Center [NCGC] Grant: NS064851 PI Name: Martin Beinborn, Tufts Medical Center
In a white solid 1536-well plate, 6 uL of cells are dispensed in DMEM without phenol red, 10% Nu serum, and 1% pen-strep medium. The plates are then incubated for 12 hours at 37 deg C at 5% CO2 before 23 nL of compounds are added. After a 4-6 hr incubation at37 deg C and 5% CO2, 3 uL of detection reagent are added and after a 12 min incubation at RT, a luminescent read is obtained on the ViewLux.
Potency means the concentration at half of the fitted maximal effect.

Compound | Potency
O=c1[nH]cnc2nc(-c3ccc(N(CCCl)CCCl)cc3)[nH]c12 | inactive
CN1CCN=C(c2ccccc2)c2cc(Cl)ccc21 | inactive
C[C@@H]1CN([C@H](C)CO)C(=O)CCCn2cc(nn2)CO[C@H]1CN(C)C(=O)Oc1ccc2ccccc2c1 | inactive
CC(Cc1ccc(O)cc1)NCC(O)c1ccc(O)c(O)c1 (stereo not given) | 9.2 nM (active)
N#Cc1c(/N=C/c2ccc(O)cc2O)sc2c1C1CCN2CC1 | inactive
